Results: ChEMBL document CHEMBL3988442, “University of Dundee, Small-Polar-MMV Screening Library” (2021)
For some of these results: Results with a measured potency or affinity are listed apart.

Key:
Set-up in all cases: scale not given: direction of the effect not stated beside the values
[1] = target: Protein translocase subunit SecA (Escherichia coli (strain K12)) (UniProt P10408); experiment: Assay to Identify E. coli SecA ATPase Inhibitors; assay type: functional; conditions: 30 µM
[2] = target: T1, Ubiquitin-activating enzyme e1, putative (Leishmania donovani (strain BPK282A1)) (UniProt E9BSI1); experiment: Leishmania donovani Ubiquitin Activating Enzyme (LdE1); assay type: functional; conditions: 30 µM
T1 sequence (whole entry): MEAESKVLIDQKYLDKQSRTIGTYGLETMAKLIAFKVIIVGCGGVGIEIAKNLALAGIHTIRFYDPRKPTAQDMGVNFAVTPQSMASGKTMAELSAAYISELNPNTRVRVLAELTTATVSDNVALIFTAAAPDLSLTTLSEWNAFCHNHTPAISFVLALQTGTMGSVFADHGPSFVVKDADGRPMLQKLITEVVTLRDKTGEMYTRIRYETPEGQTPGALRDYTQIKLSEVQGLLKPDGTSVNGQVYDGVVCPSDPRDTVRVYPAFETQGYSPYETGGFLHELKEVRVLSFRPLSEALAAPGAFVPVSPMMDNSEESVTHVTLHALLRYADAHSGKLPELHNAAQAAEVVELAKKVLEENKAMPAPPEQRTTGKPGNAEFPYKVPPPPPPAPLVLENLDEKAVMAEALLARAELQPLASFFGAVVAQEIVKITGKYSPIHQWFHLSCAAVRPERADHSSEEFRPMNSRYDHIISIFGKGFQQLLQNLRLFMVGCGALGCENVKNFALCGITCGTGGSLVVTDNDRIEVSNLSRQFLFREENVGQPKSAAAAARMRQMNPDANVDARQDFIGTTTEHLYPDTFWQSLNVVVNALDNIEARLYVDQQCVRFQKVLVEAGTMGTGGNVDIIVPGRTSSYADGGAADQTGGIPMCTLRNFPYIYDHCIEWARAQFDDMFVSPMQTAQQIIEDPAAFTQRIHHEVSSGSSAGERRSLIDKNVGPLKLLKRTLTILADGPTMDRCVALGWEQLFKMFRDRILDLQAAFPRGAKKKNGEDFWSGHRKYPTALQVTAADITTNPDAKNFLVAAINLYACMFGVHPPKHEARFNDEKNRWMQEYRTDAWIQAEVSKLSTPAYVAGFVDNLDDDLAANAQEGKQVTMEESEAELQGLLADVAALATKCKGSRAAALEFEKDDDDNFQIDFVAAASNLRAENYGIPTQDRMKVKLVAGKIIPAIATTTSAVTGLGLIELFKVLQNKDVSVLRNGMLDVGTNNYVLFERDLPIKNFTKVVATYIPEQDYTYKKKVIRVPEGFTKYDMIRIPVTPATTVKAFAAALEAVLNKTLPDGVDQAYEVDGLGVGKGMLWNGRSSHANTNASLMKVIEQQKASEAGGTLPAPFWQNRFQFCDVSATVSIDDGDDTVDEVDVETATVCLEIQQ

[3] = target: T2, Aspartate--tRNA(Asp/Asn) ligase (Mycobacterium tuberculosis (strain ATCC 25618 / H37Rv)) (UniProt P9WFW3); experiment: Assay for Asp RNA synthetase-1 from Mycobacterium tuberculosis; assay type: functional; conditions: 30 µM; note: in the data most compounds retested in dose-response had high values
T2 sequence (whole entry): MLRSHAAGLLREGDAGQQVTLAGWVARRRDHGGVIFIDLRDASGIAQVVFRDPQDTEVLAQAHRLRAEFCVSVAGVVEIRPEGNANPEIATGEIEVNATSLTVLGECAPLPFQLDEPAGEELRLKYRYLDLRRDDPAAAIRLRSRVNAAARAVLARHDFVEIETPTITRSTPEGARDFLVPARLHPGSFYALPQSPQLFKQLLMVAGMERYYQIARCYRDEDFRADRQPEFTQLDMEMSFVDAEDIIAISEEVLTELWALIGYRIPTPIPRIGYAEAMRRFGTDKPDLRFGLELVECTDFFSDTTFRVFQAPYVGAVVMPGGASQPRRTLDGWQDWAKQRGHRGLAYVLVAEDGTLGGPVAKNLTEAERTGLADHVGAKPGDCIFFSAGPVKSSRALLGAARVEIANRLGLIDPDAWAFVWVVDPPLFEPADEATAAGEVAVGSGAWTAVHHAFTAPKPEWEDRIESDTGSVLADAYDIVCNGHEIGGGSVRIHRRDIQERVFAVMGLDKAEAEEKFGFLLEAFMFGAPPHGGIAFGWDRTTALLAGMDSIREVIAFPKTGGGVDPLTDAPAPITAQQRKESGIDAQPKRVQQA

[4] = target: AMP-activated protein kinase, AMPK (Homo sapiens) (UniProt P54646+O43741+P54619+Q9UGJ0+Q9Y478+Q13131+Q9UGI9); experiment: AMP-dependent Kinase enzyme assay. An in vitro enzyme assay that detects ADP turnover that is directly proportional to AMPK activity. This uses naive AMPK that is activated during the assay with MK-8722; assay type: functional; conditions: 30 µM
[5] = target: Sialic acid-binding Ig-like lectin 9 (Homo sapiens) (UniProt Q9Y336); experiment: Hs-Siglec9 ALPHAscreen SOP 20170721; conditions: 10 µM
Chain of Sialic acid-binding Ig-like lectin 9 (Homo sapiens) (Q9Y336 whole entry): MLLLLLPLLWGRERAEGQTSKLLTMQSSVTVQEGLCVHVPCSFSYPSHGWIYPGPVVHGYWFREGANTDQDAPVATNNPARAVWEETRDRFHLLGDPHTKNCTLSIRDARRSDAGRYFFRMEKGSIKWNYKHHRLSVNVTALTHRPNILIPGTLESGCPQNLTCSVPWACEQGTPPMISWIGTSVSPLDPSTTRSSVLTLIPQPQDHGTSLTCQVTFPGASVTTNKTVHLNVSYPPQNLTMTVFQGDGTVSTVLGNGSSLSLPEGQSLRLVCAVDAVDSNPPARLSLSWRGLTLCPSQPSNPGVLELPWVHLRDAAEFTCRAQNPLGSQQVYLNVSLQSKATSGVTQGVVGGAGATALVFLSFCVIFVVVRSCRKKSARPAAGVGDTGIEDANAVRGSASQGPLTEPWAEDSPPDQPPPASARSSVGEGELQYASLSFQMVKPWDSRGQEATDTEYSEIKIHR

Trypanosoma cruzi = experiment: Trypanosoma cruzi phosphomannomutase and mannose-1-phosphate guanylyltransferase assay; assay type: functional; conditions: 10 µM
[6] = target: T3, Arginase-2, mitochondrial (Homo sapiens) (UniProt P78540); experiment: in vitro enzyme assay to detect the production of urea directly proportional to the activity of Arginase II; assay type: functional; conditions: 33.3 µM; note: in the data most compounds retested in dose-response had high values
T3 sequence (whole entry): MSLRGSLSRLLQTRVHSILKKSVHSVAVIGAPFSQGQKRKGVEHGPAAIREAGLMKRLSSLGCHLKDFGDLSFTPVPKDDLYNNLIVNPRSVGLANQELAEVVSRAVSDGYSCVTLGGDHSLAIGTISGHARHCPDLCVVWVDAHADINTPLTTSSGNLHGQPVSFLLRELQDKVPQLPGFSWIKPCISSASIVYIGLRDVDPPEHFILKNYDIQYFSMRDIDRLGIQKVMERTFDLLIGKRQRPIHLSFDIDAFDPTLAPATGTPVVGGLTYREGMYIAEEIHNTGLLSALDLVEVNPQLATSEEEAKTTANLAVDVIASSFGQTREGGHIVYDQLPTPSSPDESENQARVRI

[7] = target: T4, Proteasome subunit beta (Trypanosoma cruzi) (UniProt O96673); experiment: Trypanosoma cruzi proteasome chymotrypsin-like activity (TcProtChymo) assay.; note: in the data most compounds retested in dose-response had high values; assay type: functional; conditions: 9.37 µM
T4 sequence (whole entry): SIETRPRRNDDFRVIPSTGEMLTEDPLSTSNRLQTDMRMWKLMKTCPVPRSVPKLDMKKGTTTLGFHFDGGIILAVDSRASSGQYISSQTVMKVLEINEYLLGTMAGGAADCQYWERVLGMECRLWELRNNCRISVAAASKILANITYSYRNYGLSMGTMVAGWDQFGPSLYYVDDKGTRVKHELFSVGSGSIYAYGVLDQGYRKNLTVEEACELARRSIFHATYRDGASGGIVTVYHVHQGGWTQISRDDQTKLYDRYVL

Homo sapiens = species: Homo sapiens; experiment: To identify inhibition of the IFN signalling (Jak-Stat) pathway via expression of an eGFP reporter gene under the control of an IFN-stimulated response element (ISRE) containing MxA promoter.; assay type: functional; conditions: 30 µM
[8] = target: Shiga toxin 2 (Escherichia coli O157:H7) (UniProt P09385+P09386); experiment: E. coli 0.157:H7 Shiga Toxin SOP - stx2 screening assay; assay type: functional; conditions: 30 µM
[9] = target: T5, Tyrosyl-tRNA synthetase, putative (Trypanosoma cruzi (strain CL Brener)) (UniProt Q4DSP6); experiment: Trypanosoma cruzi tyrosyl tRNA synthetase (TcYRS) _High Tyrosine SOP; assay type: functional; conditions: 30 µM; note: in the data most compounds retested in dose-response had high values
T5 sequence (whole entry): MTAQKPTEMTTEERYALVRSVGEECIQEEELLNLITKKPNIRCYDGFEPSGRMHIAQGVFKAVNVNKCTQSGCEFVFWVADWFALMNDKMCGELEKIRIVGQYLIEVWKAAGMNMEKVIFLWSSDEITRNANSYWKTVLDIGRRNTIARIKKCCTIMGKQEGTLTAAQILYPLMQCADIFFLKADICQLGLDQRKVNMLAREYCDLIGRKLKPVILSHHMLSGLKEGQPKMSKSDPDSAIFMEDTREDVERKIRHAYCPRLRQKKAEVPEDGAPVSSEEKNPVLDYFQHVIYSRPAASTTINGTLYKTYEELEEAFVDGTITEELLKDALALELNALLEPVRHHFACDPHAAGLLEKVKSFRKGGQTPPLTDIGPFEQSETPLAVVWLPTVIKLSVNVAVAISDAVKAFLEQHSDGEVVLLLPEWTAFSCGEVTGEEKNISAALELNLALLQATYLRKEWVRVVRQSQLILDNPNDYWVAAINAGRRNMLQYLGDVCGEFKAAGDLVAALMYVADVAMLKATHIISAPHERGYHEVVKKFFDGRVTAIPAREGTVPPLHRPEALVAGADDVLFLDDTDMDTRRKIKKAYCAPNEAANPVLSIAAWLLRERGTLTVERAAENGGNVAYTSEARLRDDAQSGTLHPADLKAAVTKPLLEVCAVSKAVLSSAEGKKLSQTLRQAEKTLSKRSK

[10] = target: T5, Tyrosyl-tRNA synthetase, putative (Trypanosoma cruzi (strain CL Brener)); experiment: Trypanosoma cruzi tyrosyl tRNA synthetase (TcYRS) SOP; assay type: functional; conditions: 30 µM
[11] = target: Chromo domain-containing protein 1 (Saccharomyces cerevisiae (strain ATCC 204508 / S288c) (Baker's yeast)) (UniProt P32657); experiment: ScCHD-1 Enzyme Inhibition Assay; assay type: functional; conditions: 30 µM; note: in the data most compounds retested in dose-response had high values
Chain of Chromo domain-containing protein 1 (Saccharomyces cerevisiae (strain ATCC 204508 / S288c) (Baker's yeast)) (P32657 whole entry, the tested form may be a part): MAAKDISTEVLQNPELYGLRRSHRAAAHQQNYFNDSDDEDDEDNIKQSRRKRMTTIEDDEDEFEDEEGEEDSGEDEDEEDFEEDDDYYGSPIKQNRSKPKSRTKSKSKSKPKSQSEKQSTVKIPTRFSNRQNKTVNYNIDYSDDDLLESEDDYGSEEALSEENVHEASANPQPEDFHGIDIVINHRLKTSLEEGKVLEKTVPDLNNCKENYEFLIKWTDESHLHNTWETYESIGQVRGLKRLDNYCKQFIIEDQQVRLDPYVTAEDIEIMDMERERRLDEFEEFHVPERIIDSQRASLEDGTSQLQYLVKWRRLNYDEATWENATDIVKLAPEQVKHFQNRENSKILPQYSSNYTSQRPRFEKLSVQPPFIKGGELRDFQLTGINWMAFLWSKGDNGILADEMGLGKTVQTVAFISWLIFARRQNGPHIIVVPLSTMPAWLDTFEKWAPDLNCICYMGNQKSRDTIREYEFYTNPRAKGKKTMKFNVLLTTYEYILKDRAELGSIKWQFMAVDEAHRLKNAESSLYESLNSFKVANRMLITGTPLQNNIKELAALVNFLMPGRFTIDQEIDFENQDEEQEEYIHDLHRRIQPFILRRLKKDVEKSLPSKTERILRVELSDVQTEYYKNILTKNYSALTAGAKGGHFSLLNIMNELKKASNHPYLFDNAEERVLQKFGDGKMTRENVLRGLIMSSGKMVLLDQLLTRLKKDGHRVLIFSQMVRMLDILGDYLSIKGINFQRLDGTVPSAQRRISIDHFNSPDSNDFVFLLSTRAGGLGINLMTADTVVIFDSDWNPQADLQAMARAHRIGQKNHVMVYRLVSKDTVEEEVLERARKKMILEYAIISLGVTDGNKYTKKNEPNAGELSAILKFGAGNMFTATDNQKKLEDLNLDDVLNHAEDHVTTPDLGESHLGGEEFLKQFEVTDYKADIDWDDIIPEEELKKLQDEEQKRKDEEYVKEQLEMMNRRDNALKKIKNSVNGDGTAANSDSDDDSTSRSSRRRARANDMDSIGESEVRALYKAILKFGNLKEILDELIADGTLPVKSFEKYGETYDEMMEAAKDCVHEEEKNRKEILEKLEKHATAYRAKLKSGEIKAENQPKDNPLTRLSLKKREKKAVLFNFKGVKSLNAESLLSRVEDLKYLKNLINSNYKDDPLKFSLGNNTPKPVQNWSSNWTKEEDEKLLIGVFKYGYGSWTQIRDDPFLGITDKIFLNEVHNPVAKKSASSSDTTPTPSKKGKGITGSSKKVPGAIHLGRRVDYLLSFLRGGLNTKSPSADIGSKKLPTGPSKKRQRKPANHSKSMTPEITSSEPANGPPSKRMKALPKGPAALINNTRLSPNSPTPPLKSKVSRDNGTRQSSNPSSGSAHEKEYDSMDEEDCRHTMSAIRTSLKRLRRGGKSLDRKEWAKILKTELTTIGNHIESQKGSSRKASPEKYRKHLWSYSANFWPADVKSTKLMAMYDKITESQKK

Chain of Protein translocase subunit SecA (Escherichia coli (strain K12)) (P10408 whole entry): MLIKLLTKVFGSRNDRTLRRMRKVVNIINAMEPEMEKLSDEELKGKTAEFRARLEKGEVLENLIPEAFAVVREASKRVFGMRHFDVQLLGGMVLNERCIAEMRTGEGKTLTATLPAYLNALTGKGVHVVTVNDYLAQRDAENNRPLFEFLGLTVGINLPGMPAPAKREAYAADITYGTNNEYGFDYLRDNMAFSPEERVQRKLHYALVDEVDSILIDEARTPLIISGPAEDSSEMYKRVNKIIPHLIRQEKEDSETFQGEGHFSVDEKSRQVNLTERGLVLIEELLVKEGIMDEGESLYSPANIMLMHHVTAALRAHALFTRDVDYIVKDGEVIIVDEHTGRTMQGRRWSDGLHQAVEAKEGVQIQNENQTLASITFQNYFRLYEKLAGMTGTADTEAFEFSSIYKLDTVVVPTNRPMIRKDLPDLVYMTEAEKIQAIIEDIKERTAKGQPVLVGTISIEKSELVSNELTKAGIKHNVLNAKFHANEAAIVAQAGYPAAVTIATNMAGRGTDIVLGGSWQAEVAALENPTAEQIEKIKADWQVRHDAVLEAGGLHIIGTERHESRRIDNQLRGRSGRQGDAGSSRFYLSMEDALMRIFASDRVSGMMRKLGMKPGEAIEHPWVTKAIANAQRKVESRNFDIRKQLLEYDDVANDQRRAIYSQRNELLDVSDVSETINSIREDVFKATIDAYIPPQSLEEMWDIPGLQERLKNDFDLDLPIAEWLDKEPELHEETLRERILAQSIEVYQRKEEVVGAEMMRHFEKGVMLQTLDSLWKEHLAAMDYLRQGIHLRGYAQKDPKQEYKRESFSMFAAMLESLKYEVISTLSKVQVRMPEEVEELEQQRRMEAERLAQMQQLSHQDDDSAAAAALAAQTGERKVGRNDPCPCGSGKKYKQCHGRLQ

Structure (SMILES) | Percent Effect [1] [%] | Percent Effect [2] [%] | Percent Effect [3] [%] | Percent Effect [4] [%] | Percent Effect [5] [%] | Percent Effect (Trypanosoma cruzi) [%] | Percent Effect [6] [%] | Percent Effect [7] [%] | Percent Effect (Homo sapiens) [%] | Percent Effect [8] [%] | Percent Effect [9] [%] | Percent Effect [10] [%] | Percent Effect [11] [%]
CCCN1CCN(Cc2nccn2CC)C(C)C1 (stereo not given) | -1.91 | 13.5 | 1.06 | -5.87 | -10.4 | -2.54 | -1.67 | 8.54 | 32.2 | -11.5 | 8.91 | 8.54 | -3.53
CCOCC(O)CN1CCN(C(=O)Cc2ccc(C)nc2)CC1 (stereo not given) | -0.896 | 18.4 | -0.811 | 1.93 | 7.02 | -3.38 | 3.83 | 15.9 | 10.3 | 27 | 11.3 | 17.1 | -5.52
c1ccc(OC[C@@H]2CCC[C@@]23CNCCO3)nc1 | -2.73 | 5.41 | 9.49 | 130 | -8.96 | -4.79 | -7.33 | 17.9 | 24.8 | -5.1 | 1.08 | 2.56 | -0.951
COCc1cncc2c1CCN(Cc1ccccn1)C2 | -5.11 | 5.41 | 3.14 | -2.9 | -3.72 | -0.391 | 4.58 | 14.4 | 2.95 | -55.7 | 14.8 | 23.2 | 1.79
Cc1ccc(CC(=O)N2CCN(CC(O)c3ccccc3)CC2)cn1 (stereo not given) | 1.4 | 5.26 | 1.83 | -2.25 | 3.56 | 5.83 | 5.75 | 1.5 | -4.04 | 2.79 | 5.39 | 17.1 | -5.71
CC(C)CN1C[C@H]2C[C@H](C(=O)Nc3cccnc3)[C@@H](C1)O2 | -0.904 | 0 | -0.0153 | 7.32 | -2.44 | -7.33 | 2.87 | 15.9 | -8.69 | -15.6 | 1.08 | 15.4 | 2.38
NCC1(c2cccc(Br)c2)CCOCC1 | -5.22 | 2.7 | 5.62 | -4.06 | -6.14 | -2.93 | -22.5 | 8.2 | 2.44 | -23.5 | 8.91 | -6.1 | -2.29
NCC1(c2cccc(C(F)(F)F)c2)CCOCC1 | -1.6 | 5.41 | 0.69 | -16.1 | -3.19 | -0.781 | 25 | 15.6 | 7.66 | -1.62 | 7.92 | 18.3 | 107
O=C(NC[C@]12COC[C@H]1CN(Cc1ccncc1)C2)c1ccco1 | -2.11 | 13.3 | -0.368 | 7.09 | 2.99 | -2.17 | 4.43 | 12.8 | 7.74 | -4.6 | 10.6 | 21.8 | -2.5
O=C(C1CCOC1)N1C[C@H]2CN(Cc3ccccn3)C[C@H]2C1 (stereo not given in full) | -0.372 | 13.5 | -0.474 | 2.96 | -5.9 | 0.293 | 6.05 | 16.2 | -9.37 | -2.63 | 6.49 | 15.4 | -0.817
